Our source for the outcome and AC50 values is PubChem BioAssay (EPA / NIEHS).

What all share (settings): mRNA level, 48 h; actives raise or lower the signal
Read-out in test [1]: Fatty Acid-Binding Protein 1 (FABP1), FABP1 (gene 2168)
In words: LTEA_HepaRG_FABP1: Life Technologies and Expression Analysis (LTEA) Assay for Fatty Acid-Binding Protein 1 (FABP1) using HepaRG (AID 2283494). A digest of the protocol:
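FABP1 expression by TaqMan qRT-PCR, normalised to three housekeeping genes, in HepaRG cells after 48 h chemical treatment. Eight-point half-log series topping at 100 uM in 0.5% DMSO, duplicates; gain or loss fitted relative to vehicle.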

Read-out in test [2]: Cytochrome P450 4A22 (Homo sapiens) (UniProt Q5TCH4)
In words: LTEA_HepaRG_CYP4A22: Life Technologies and Expression Analysis (LTEA) Assay for Cytochrome P450 4A22 (CYP4A22) using HepaRG (AID 2283495). In short, it runs like this:
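Readout is CYP4A22 transcript induction or loss, quantified by qRT-PCR and normalized to ACTB, GAPDH and POLR2A. Human HepaRG cells receive test chemicals for 48 h at eight half-log concentrations from 100 uM in 0.5% DMSO.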

Read-out in test [3]: Cytochrome P450 7A1 (Homo sapiens) (UniProt P22680)
In words: LTEA_HepaRG_CYP7A1: Life Technologies and Expression Analysis (LTEA) Assay for Cytochrome P450 7A1 (CYP7A1) using HepaRG (AID 2283496). A digest of the protocol: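 HepaRG, 48 h exposure, 8-pt half-log series from 100 uM, 0.5% DMSO vehicle, duplicates. Readout: TaqMan qRT-PCR mRNA vs three housekeeping genes; bidirectional curve fit against DMSO baseline.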

Read-out in test [4]: Glutathione S-Transferase (GSTA2), GSTA2 (gene 2939)
In words: LTEA_HepaRG_GSTA2: Life Technologies and Expression Analysis (LTEA) Assay for Glutathione S-Transferase (GSTA2) using HepaRG (AID 2283497). A digest of the protocol:
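GSTA2 transcript levels came from Fluidigm TaqMan qRT-PCR normalized to three housekeeping genes, fitted in both directions against DMSO. HepaRG cultures received chemicals for 48 h in serum-free induction medium (0.5% DMSO), 8 half-log concentrations up to 100 uM, duplicate.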

Read-out in test [5]: Glutamate-cysteine ligase catalytic (GCLC), GCLC (gene 2729)
In words: LTEA_HepaRG_GCLC: Life Technologies and Expression Analysis (LTEA) Assay for Glutamate-cysteine ligase catalytic (GCLC) using HepaRG (AID 2283498). In short, it runs like this:
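Expression by TaqMan qRT-PCR, normalized to three housekeeping genes (ACTB, GAPDH, POLR2A), with up- or down-regulation fitted against DMSO. HepaRG cells dosed in duplicate for 48 h with 8 half-log concentrations up to 100 uM, vehicle 0.5% DMSO.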

Read-out in test [6]: growth arrest and DNA damage 45 (GADD45G), GADD45G (gene 10912)
In words: LTEA_HepaRG_GADD45G: Life Technologies and Expression Analysis (LTEA) Assay for growth arrest and DNA damage 45 (GADD45G) using HepaRG (AID 2283499). A digest of the protocol: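 Gain or loss of GADD45G mRNA, quantified by TaqMan qRT-PCR against three housekeeping genes, is fitted in both directions relative to 0.5% DMSO. Human HepaRG cultures receive test chemical for 48 h at up to 100 uM.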

Read-out in test [7]: Glutamate-cysteine ligase regulatory (GCLM), GCLM (gene 2730)
In words: LTEA_HepaRG_GCLM: Life Technologies and Expression Analysis (LTEA) Assay for Glutamate-cysteine ligase regulatory (GCLM) using HepaRG (AID 2283500). A digest of the protocol:
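GCLM expression quantified by qRT-PCR, normalized to three housekeeping genes, after 48 h chemical treatment of HepaRG cells in duplicate at 8 concentrations (top 100 uM, half-log steps, 0.5% DMSO). Changes fitted both directions against vehicle.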

Read-out in test [8]: Glutathione S-transferase M3 (GSTM3), GSTM3 (gene 2947)
In words: LTEA_HepaRG_GSTM3: Life Technologies and Expression Analysis (LTEA) Assay for Glutathione S-transferase M3 (GSTM3) using HepaRG (AID 2283501). In short, it runs like this:
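HepaRG, plated 48 h, then serum-free induction medium; test chemical 48 h, duplicate; 100 uM top, half-log x8, 0.5% DMSO. Read-out: GSTM3 mRNA (TaqMan qRT-PCR, Fluidigm array). Bidirectional fit vs DMSO.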

Read-out in test [9]: Heat shock 70 kDa protein 1 (HSPA1A), gene 3303
In words: LTEA_HepaRG_HSPA1A: Life Technologies and Expression Analysis (LTEA) Assay for Heat shock 70 kDa protein 1 (HSPA1A) using HepaRG (AID 2283502). In short, it runs like this:
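HSPA1A expression measured by qRT-PCR with ACTB/GAPDH/POLR2A normalization; curves fitted in both directions relative to DMSO vehicle. Exposure: 48 h in HepaRG cells, duplicate 8-point half-log series from 100 uM, 0.5% DMSO, serum-free induction medium.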

Read-out in test [10]: Hypoxia-inducible factor 1-alpha (Homo sapiens) (UniProt Q16665)
In words: LTEA_HepaRG_HIF1A: Life Technologies and Expression Analysis (LTEA) Assay for Hypoxia-inducible factor 1 (HIF1A) Trancription factor using HepaRG (AID 2283503). In short, it runs like this:
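HIF1A transcript level read by qRT-PCR (ACTB, GAPDH, POLR2A normalization) after 48 h chemical exposure of HepaRG cultures. Eight half-log concentrations, top 100 uM, 0.5% DMSO vehicle, duplicates; bidirectional curve fit against DMSO baseline.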

The AC50 is the concentration at which the activity in the assay is half-maximal.

Molecules are shown by their SMILES. Activity calls are given as the source filed them. How the source made its calls: active means hit-call score of the fitted dose curve at least 0.9, where 1 is the maximum; inactive means score below 0.9.

Sequence of Hypoxia-inducible factor 1-alpha (Homo sapiens) (Q16665 whole entry, looked up): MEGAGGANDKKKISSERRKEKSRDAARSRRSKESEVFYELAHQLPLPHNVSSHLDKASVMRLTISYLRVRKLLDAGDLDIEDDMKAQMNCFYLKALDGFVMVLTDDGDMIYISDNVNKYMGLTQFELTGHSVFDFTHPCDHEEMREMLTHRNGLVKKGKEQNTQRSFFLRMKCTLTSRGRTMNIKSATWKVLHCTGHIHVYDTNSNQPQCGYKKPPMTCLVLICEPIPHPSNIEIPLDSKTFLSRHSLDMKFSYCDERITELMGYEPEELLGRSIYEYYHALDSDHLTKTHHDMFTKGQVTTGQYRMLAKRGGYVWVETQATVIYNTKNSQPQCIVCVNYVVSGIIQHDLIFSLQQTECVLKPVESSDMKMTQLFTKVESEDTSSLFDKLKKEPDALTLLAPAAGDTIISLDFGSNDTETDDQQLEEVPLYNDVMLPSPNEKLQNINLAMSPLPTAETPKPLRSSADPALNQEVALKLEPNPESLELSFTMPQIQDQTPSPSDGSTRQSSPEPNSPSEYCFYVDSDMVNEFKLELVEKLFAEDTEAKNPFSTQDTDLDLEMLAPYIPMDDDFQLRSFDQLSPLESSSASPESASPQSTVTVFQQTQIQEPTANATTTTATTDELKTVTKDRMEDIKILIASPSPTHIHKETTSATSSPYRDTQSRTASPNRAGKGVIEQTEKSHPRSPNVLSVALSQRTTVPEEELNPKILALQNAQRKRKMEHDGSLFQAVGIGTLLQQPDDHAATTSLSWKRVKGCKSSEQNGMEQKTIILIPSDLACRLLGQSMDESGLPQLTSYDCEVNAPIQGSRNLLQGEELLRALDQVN

`CCCCOC(=O)[C@@H](C)Oc1ccc(Oc2ccc(C(F)(F)F)cn2)cc1`: the call in test [1], in test [2], in test [4], in test [5], in test [6] and in test [7] was inactive. The result in [8], in test [9] and in test [10] was inactive. Besides, in test [3], the AC50 was 34.2 µM (active).
Regarding `Oc1ccc(C(c2ccc(O)cc2)C(Cl)(Cl)Cl)cc1`, the AC50 is 94.3 µM (active) in [1]; 78.2 µM (active) in [4]; 77.2 µM (active) in [5]; 78.9 µM (active) in test [6]; 94.5 µM (active) in test [9]; 79.5 µM (active) in test [10]. Further, the outcome in test [2], in test [3], in test [7] and in test [8] was inactive.
As to `CCCOC(=O)NCCCN(C)C`, the compound was classed as inactive in test [1], in [2], in test [3], in test [4], in [5] and in [6]. Besides, the compound was called inactive in test [7], in test [8], in test [9] and in test [10].
On to `C=CCOC(Cn1ccnc1)c1ccc(Cl)cc1Cl` (stereo not given), for which the AC50 in test [1] is 28.6 µM (active); in [2], 18.6 µM (active); in [3], 35.3 µM (active); in test [5], 88.7 µM (active); in [6] it was 91.6 µM (active); in test [10] it was 79.6 µM (active). Moreover, the outcome in test [7], in test [8] and in test [9] was inactive.
For the compound `CCN(CC)C(=O)c1cccc(C)c1`, the call in test [1], in test [2], in test [3], in test [4], in test [5] and in test [6] was inactive. The outcome in test [8], in [9] and in [10] was inactive.
With `CSC(=O)c1cccc2nnsc12`, the compound was classed as inactive in test [1], in [2], in test [3], in [4], in test [5] and in test [6]. Further, the compound was called inactive in test [7], in test [8], in test [9] and in test [10].
`CC1(C)C(C=C(Cl)Cl)C1C(=O)OCc1cccc(Oc2ccccc2)c1` (stereo not given): the outcome in test [1], in test [2], in test [3], in [4], in [5] and in test [6] was inactive. Also, the result in test [7], in [8], in test [9] and in [10] was inactive.
For the compound `S=C([S-])NCCNC(=S)[S-].[Mn+2]`, the AC50 is 3.58 µM (active) in test [1]; 3.6 µM (active) in test [2]; 4.73 µM (active) in [3]; 2.38 µM (active) in [4]; 4.33 µM (active) in [6]; 8.92 µM (active) in [7]. Moreover, the figures for the AC50 in test [8] and in test [10] were 1.88 µM (active) and 3.12 µM (active), respectively. Further, the call in test [5] and in test [9] was inactive.
For the compound `COc1c(Cl)ccc(Cl)c1C(=O)O`, the result in test [1], in test [4], in test [5], in [6], in test [7] and in test [8] was inactive. The compound was called inactive in [9] and in test [10].
For the compound `CCCCCCC(C)OC(=O)COc1nc(F)c(Cl)c(N)c1Cl` (stereo not given), the compound was called inactive in test [1], in [2], in test [3], in test [4], in test [5] and in test [6]. Also, the call in test [7], in test [8], in [9] and in test [10] was inactive.
As for `OB(O)O`, the outcome in test [1], in [2], in [3], in test [4], in test [5] and in test [6] was inactive. For the same compound, the compound was called inactive in [7], in test [8], in test [9] and in test [10].
For `CCOC(=O)c1ccc(O)cc1`, the outcome in test [1], in [2], in test [3], in [4], in test [5] and in [6] was inactive. In addition, the outcome in test [7], in test [8], in [9] and in test [10] was inactive.
For the compound `CC(C)(C)[C@@H](O)[C@@H](Cc1ccc(Cl)cc1)n1cncn1`, the AC50 in test [1] is 50 µM (active); in [2], 27.8 µM (active). Besides, the compound was called inactive in test [3], in test [4], in test [5], in test [6], in test [7] and in test [8]. Moreover, the outcome in test [10] was inactive.
Take `O=C(O)C1(C(=O)Nc2ccc(Cl)cc2Cl)CC1`: the AC50 in [1] is 77.5 µM (active); in test [2], 80.7 µM (active); in [3] it was 77.8 µM (active); in test [4], 48.8 µM (active); in test [5] it was 50 µM (active); in test [6], 90.1 µM (active). For the same compound, the AC50 in test [10] is 50 µM (active). In addition, the call in test [7], in test [8] and in [9] was inactive.
Take `N#CSCSc1nc2ccccc2s1`: the figures for the AC50 in test [1], in test [2] and in [4] were 88.5 µM (active), 90.5 µM (active) and 86 µM (active), respectively. In addition, the compound was called inactive in [3], in [5], in [6], in test [7], in test [8] and in [9]. In addition, the call in test [10] was inactive.
As to `CCNc1nc(N)nc(Cl)n1`, the result in [1], in [2], in test [3], in test [4], in test [5] and in test [6] was inactive. Besides, the call in test [7], in test [8], in [9] and in test [10] was inactive.
Consider `CCCCC(CC)COC(=O)c1ccccc1C(=O)O` (stereo not given), for which the compound was classed as inactive in test [1], in test [2], in test [4], in [5], in test [6] and in [7]. The call in test [8], in test [9] and in [10] was inactive. Besides, the AC50 in [3] is 50.8 µM (active).
For the compound `CCCCOC(=O)C(C)Oc1ccc(Oc2ccc(C(F)(F)F)cn2)cc1` (stereo not given), the outcome in test [1], in test [2], in [3], in [4], in [5] and in test [6] was inactive. For the same compound, the compound was called inactive in test [7], in test [8], in test [9] and in [10].
